# Results as given in ChEMBL document CHEMBL3988442, “University of Dundee, Small-Polar-MMV Screening Library” (2021).
# Among all 66,000 compounds or so, about 960 (1.5%) showed an effect of 50% or more. The entries come from a sample that favours strong results as a whole.
# Test system: Trypanosoma brucei
# Assay: Trypanosoma brucei 72 hour study
# Type: functional, organism-based
# Design: scale not given: in the data most compounds retested in dose-response had high values
structure (smiles),measurement,setting,value
Cc1cnn(C2CCCN(C(=O)Cc3ccc(C#N)cc3)C2)c1 (stereo not drawn),Percent Effect,10 µM,-12.45%
same,Percent Effect,"30.3 µM, […]",-6.124%
CC(C)=CCN1C(=O)[C@H]2CC[C@@H]1CN(c1ncccc1F)C2,Percent Effect,"30 µM, 30.03 µM",-6.371%
Cc1cc(=O)n(CCNS(=O)(=O)c2cccc(C(F)(F)F)c2)cn1,Percent Effect,"30 µM, 30.03 µM",-14.9%
O=C(O)C(F)(F)F.O=C(O)C(F)(F)F.c1cncc(-c2ccc3c(c2)CCC32CCN(Cc3ccco3)CC2)c1,Percent Effect,"30.3 µM, […]",53.48%
CN(C)CC(=O)N1CCC2(CCc3cc(-c4cccnc4)ccc32)CC1.O=C(O)C(F)(F)F.O=C(O)C(F)(F)F,Percent Effect,"30.3 µM, […]",1.858%
O=C(O)C(F)(F)F.O=C(O)C(F)(F)F.c1cncc(-c2ccc3c(c2)CCC32CCN(Cc3nccs3)CC2)c1,Percent Effect,"30.3 µM, […]",13.64%
CNC(=O)CN1CC[C@H]2CN(C(=O)c3cccc(C)c3)C[C@H]2C1.O=C(O)C(F)(F)F,Percent Effect,"30.3 µM, […]",-49.02%
CC[C@@H](C)[C@@H](N)C(=O)Nc1cccc(-c2cnc(N(C)CCO)nc2)c1,Percent Effect,"30.3 µM, […]",-10.78%
CC[C@H](C)[C@H](N)C(=O)Nc1nc(-c2cnc(N(C)C)nc2)cs1,Percent Effect,"30.3 µM, […]",53.79%
CC[C@H](C)[C@H](N)C(=O)Nc1nc(-c2cnc(N3CCOCC3)nc2)cs1,Percent Effect,"30.3 µM, […]",13.61%
CC[C@@H](C)[C@@H](N)C(=O)Nc1cccc(-c2cnc(N)nc2)c1,Percent Effect,"30.3 µM, […]",-21.58%
CC[C@@H](C)[C@@H](N)C(=O)Nc1cccc(-c2cnc(N(C)C)nc2)c1,Percent Effect,"30.3 µM, […]",97.6%
CC[C@H](C)[C@H](N)C(=O)Nc1nc(-c2cnc(N(C)CCO)nc2)cs1,Percent Effect,"30.3 µM, […]",-2.058%
COc1ccc(N(c2ccccc2)c2ccc(C(=O)O)s2)cc1,Percent Effect,"30.3 µM, […]",-3.945%
O=C(O)CC(O)(CC(=O)O)C(=O)O.OCCN(Cc1ccncc1)CC1(c2ccc(Cl)cc2)CC1,Percent Effect,"30.3 µM, […]",-34.12%
Cn1cnc2c1C(COCC1CCOCC1)CN(C1CCOCC1)C2.O=C(O)C(F)(F)F.O=C(O)C(F)(F)F (stereo not drawn),Percent Effect,"30 µM, 30.03 µM",15.95%
Cl.c1cnc2c(c1)cc([C@H]1CCCO1)n2CCN1CCCC1,Percent Effect,"30.3 µM, […]",24.71%
Cn1cccc1C(=O)N1CCC2(CCCN2Cc2ccccc2)CC1.O=C(O)C(F)(F)F,Percent Effect,"30 µM, 30.03 µM",11.3%
CCn1nc(C)c2nnn(CC(=O)Nc3ccccc3)c(=O)c21,Percent Effect,"30.3 µM, […]",-5.47%
Cc1nn(C)c2c(=O)n(CC(=O)Nc3cc(Cl)cc(Cl)c3)nnc12,Percent Effect,"30 µM, 30.03 µM",63.83%
CCn1nc(C)c2nnn(CC(=O)Nc3cccc(Cl)c3)c(=O)c21,Percent Effect,"30 µM, 30.03 µM",35.21%
CCn1nc(C)cc1C(=O)N1C[C@@H]2C[C@@H](C)O[C@@H]2C1.O=C(O)C(F)(F)F,Percent Effect,"30.3 µM, […]",3.708%
COCC1CN(C(=O)c2ccoc2)Cc2cnn(CC3CCOCC3)c21.O=C(O)C(F)(F)F (stereo not drawn),Percent Effect,"30.3 µM, […]",-46.76%
NC1C=C(C(F)(F)F)NC=C1c1ccccc1 (stereo not drawn),Percent Effect,"30.3 µM, […]",8.109%
CC(C)CC(=O)N1C[C@@H]2CCN(c3cnccn3)C[C@@H]2C1.O=C(O)C(F)(F)F,Percent Effect,"30.3 µM, […]",-10.22%
CC(C)(C)S(=O)(=O)CCNC(=O)c1ccc2ccccc2c1,Percent Effect,"30 µM, 30.03 µM",-8.633%
CC(C)(C)S(=O)(=O)CCNC(=O)c1ccc2cc[nH]c2c1,Percent Effect,"30 µM, 30.03 µM",101.8%
CC(C)(C)OC(=O)NCCNC(=O)c1ccc2cc[nH]c2c1,Percent Effect,"30 µM, 30.03 µM",3.798%
CN1CCN(CCO)C(=O)C12CCN(Cc1ccsc1)CC2.O=C(O)C(F)(F)F.O=C(O)C(F)(F)F,Percent Effect,"30.3 µM, […]",-7.984%
CN(C(=O)[C@H]1CSCN1C(=O)OC(C)(C)C)C1CC1,Percent Effect,"30 µM, 30.03 µM",-17.54%
Cn1nc2c(cc1=O)CN(Cc1coc(-c3cccc(F)c3)n1)CC2,Percent Effect,"30.3 µM, […]",75.84%
Cn1nc2c(cc1=O)CN(Cc1coc(-c3ccc(F)cc3)n1)CC2,Percent Effect,"30.3 µM, […]",21.89%
Cn1nc2c(cc1=O)CN(Cc1coc(-c3ccccc3)n1)CC2,Percent Effect,"30.3 µM, […]",-6.992%
CN1CCN(c2ccc(F)cc2NC(=O)NCc2ccon2)CC1,Percent Effect,"30.3 µM, […]",-94.37%
Cc1nccn1CC1CCN(C(=O)Cc2ccccc2)CC1,Percent Effect,"30 µM, 30.03 µM",-11.09%
CC(C)N(C)Cc1cnc2n1CCN(Cc1ccsc1)C2.O=C(O)C(F)(F)F.O=C(O)C(F)(F)F,Percent Effect,"30.3 µM, […]",-0.145%
Cc1cc(-c2nccs2)nc(C2CCN(Cc3ccc(F)cc3)CC2)n1.Cl,Percent Effect,"30.3 µM, […]",-1.786%
CC(C)(C)c1cc(NC(=O)CN2CCc3cncnc3C2)on1,Percent Effect,"30.3 µM, […]",8.588%
same,Percent Effect,"10 mM, 10 mM as filed; unlikely as a test dose",-38.22%
Cc1cc(NC(=O)CN2CCc3cncnc3C2)on1,Percent Effect,"30.3 µM, […]",8.362%
same,Percent Effect,"10 mM, 10 mM as filed; unlikely as a test dose",-44.64%
CC(C)c1cc(NC(=O)CN2CCc3cncnc3C2)on1,Percent Effect,"30 µM, 30.03 µM",51%
COC[C@@H]1CCC[C@@]12CN(Cc1ccco1)CCO2.O=C(O)C(F)(F)F,Percent Effect,"30 µM, 30.03 µM",-1.793%
CCn1cc(N2Cc3nc(N4CCCC4)ncc3C2=O)cn1,Percent Effect,"30.3 µM, […]",-27.06%
Cc1cccnc1N1CCN(C(=O)C(C)n2ccnc2C(C)C)CC1 (stereo not drawn),Percent Effect,"30 µM, 30.03 µM",78.55%
Cc1cc(N2CCN(C(=O)C(C)n3ccnc3C(C)C)CC2)cc(C)n1 (stereo not drawn),Percent Effect,"30 µM, 30.03 µM",-26.06%
CC(C)c1nccn1C(C)C(=O)N1CCN(c2ccccc2Cl)CC1 (stereo not drawn),Percent Effect,"30 µM, 30.03 µM",16.25%
